# Bioassay records: PubChem BioAssay, National Center for Advancing Translational Sciences (NCATS)
# KB-3-1 cytotox: KB-3-1 parental cell cytotoxicity; KB-3-1 viability, CellTiter-Glo ATP luminescence, 72 h; 400,000 compounds, 1.4% hits; Potency, µM (top dose mostly 46.1 µM), actives largely listed as cytotoxic; also: nearly all actives have a fitted effect of over 60% in size
#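 Here the drug-naive KB-3-1 line serves as comparator for MDR sub-line selectivity; cells received compound titrations, 72 h at 37 °C, then CellTiter-Glo readout.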
# TDP1 cell CPT: DT40-hTDP1 cell growth loss with CPT; chicken DT40 Tdp1-/-;hTDP1 cells + 20 nM CPT, ATP luminescence, 48 h; 420,000 compounds, 12% hits; AID 686979; Potency, µM (highest dose often 46.2 µM), inactives show at the highest dose activity change, negative = growth inhibition, usual class: inhibitors; also: nearly all actives have a fitted effect of over 55% in size
#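 Chicken DT40 Tdp1-/- cells complemented with human TDP1, 400 cells/well, exposed to compounds plus 20 nM camptothecin for at least 48 h at 37 C; viability read as ATP content by CellTiter-Glo luminescence.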
# KB-V1 cytotox: kills drug-selected multidrug resistant KB-V1 cells; 400,000 compounds, 3.4% hits; Potency, µM (doses to about 46.1 µM), hits mostly cytotoxic; KB-V1 MDR cells viability, CellTiter-Glo, 72 h; also: nearly all actives have a fitted effect of over 60% in size
#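 KB-V1, DMEM (no phenol red) + 10% FBS; cpd pin-transferred, titration series; 72 h, 37 degrees C; CellTiter-Glo, luminescence. Data normalized, curve-fit.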
# TDP1 cell noCPT: qHTS for Inhibitors of human tyrosyl-DNA phosphodiesterase 1 (TDP1): qHTS in cells in absence of CPT; 420,000 compounds, 15% hits; DT40 Tdp1-/- hTDP1 cells, no CPT, ATP luminescence, 48 h; Potency, µM (highest dose often 46.2 µM), for the others: at the highest dose activity change, negative = growth inhibition, usual class: inhibitors; AID 686978, 2013; also: nearly all actives have a fitted effect of over 55% in size
#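 A cellular qHTS used chicken DT40 cells lacking endogenous Tdp1 but carrying stably transfected human TDP1. Compounds were applied without camptothecin, and cell growth kinetics were judged by ATP-dependent luminescence after ≥48 hr.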
# HT1080-NT tox: kills 2HG-producing HT-1080-NT fibrosarcoma cells. HT-1080-NT fibrosarcoma viability, CellTiter-Glo ATP luminescence, 48 h. Potency, µM (top dose mostly 46.1 µM), inactives show at the highest dose activity, negative = less viability, usual class: cytotoxic. 360,000 compounds, 1.6% hits. AID 686970;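 also: NT is the 2HG producing partner of a matched IDH1 knockdown line; 0% = DMSO-treated cells and -100% = media-only wells without cells; nearly all actives have a fitted effect of over 55% in size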
#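 Viability of the 2HG-overproducing fibrosarcoma line after 48 hours of compound exposure at 37 degrees C was determined by luminescence with CellTiter-Glo, and concentration-effect curves were then fitted and categorized.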
# HT1080 IDH1KD tx: kills HT-1080 cells with IDH1 knockdown | HT-1080 IDH1 knockdown viability, ATP luminescence, 48 h | Potency, µM (doses to about 46.1 µM), without a hit: at the top dose activity, negative = toxicity, usual class: cytotoxic | AID 686971 | 360,000 compounds, 2% hits;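 also: 0% = DMSO wells and -100% = cell-free medium wells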
#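 Viability of IDH1-knockdown HT-1080 fibrosarcoma cells was assessed by CellTiter-Glo after 48 h at 37 °C with titrated compound; concentration-effect curves were classified by fit quality and response size.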
# * = called active by the depositor; i = inactive; ? = inconclusive; · = no result given; [ ] = another dose, or the depositor's remark. Hits are enriched below; roughly 19% of the tested compounds scored in any of these assays. Calls follow the shape of the dose curve; as a rule, active = well fitted curve in the direction sought with a large enough effect; inconclusive = small, poorly fitted or top-dose-only effect, or another doubt; inactive = no such curve, though single readings can be large; an effect the other way counts as inactive or inconclusive. Unless noted, % is scaled to controls: 0 for no effect and ±100 for the full control effect; potency is read from the fitted curve at half-maximal effect.
SMILES,KB-3-1 cytotox,TDP1 cell CPT,KB-V1 cytotox,TDP1 cell noCPT,HT1080-NT tox,HT1080 IDH1KD tx
OC[C@@H]1CN(Cc2ccccc2)C[C@H](n2cnc3c(N4CCN(c5ccccc5)CC4)ncnc32)O1,i,?,?,?,-11.8%,1.3%
CN(CCc1ccccc1)c1cc2c(c3c1ccn3C)C1CCC2C1 (configuration not stated),i,16.4µM*,i,?,-18.0%,-21.6%
CCCN(CCC)C(=O)Cn1c(=O)n(-c2cccc(OC)c2)c(=O)c2c3c(sc21)CCCC3,i,?,i,?,·,·
CC(=O)NC(Cc1ccc(O)cc1)C(=O)NCC(N)C(=O)c1ccccc1 (configuration not stated),·,?,·,?,6.5%,9.5%
COc1cc(-c2nnc(SCCOc3ccc(C)c(Cl)c3)o2)cc(OC)c1OC,i,?,i,?,·,·
CC1(NC(=O)Cc2csc(-c3cccc(Cl)c3)n2)CCS(=O)(=O)C1 (configuration not stated),i,-24.0%,i,?,-0.1%,0.7%
O=C(COc1ccc(F)cc1)Nc1nnc(S(=O)(=O)N2CCc3ccccc32)s1,i,?,i,?,·,·
COc1ccccc1N1CCN(c2ncc3c(n2)CCN(Cc2ccc(C)s2)C3)CC1,i,?,i,?,·,·
Cc1nn(CCCC(=O)NCc2ccccc2)c(=O)c2c1sc1ccccc12,·,?,·,-76.3%,·,·
Cc1cccc(C(=O)Nc2cccc3cccnc23)c1,i,6.8%,i,-18.0%,2.7%,0.0%
Cc1ccccc1Nc1cc(=O)oc2ccccc12,i,11.6µM*,i,20.6µM*,-11.9%,-25.2%
Cc1cccc(NC(=O)CC2Nc3cccc4cccc(c34)NC2=O)c1 (configuration not stated),i,16.4µM*,i,?,?,?
CCc1ccc2oc(C(=O)N3CCN(c4ccc(OC)cc4)CC3)cc(=O)c2c1,i,10.9%,i,?,-4.4%,-2.4%
CC12CCC(=O)N1C(C(=O)N1CCN(c3ccccc3)CC1)CS2 (configuration not stated),i,3.4%,i,-3.0%,8.7%,13.6%
OCCNCCCOc1ccc(Cl)cc1Br,i,?,i,29.1µM*,-17.3%,-21.5%
COc1ccc(NC(=O)CN(C)C(=O)c2cn(-c3ccccc3)nc2-c2ccc(Cl)cc2)cc1,?,?,23.1µM*,14.6µM*,?,?
Cc1ccc(C(=O)Nc2cccc([N+](=O)[O-])c2)cc1S(=O)(=O)Nc1ccc(NC(=O)c2ccccc2)cc1,i,16.4µM*,i,16.4µM*,-1.4%,-2.0%
COc1ccc(-c2cn(CCc3c[nH]c4ccccc34)nn2)cc1,i,11.2µM*,?,10µM*,?,?
COc1ccc(NC(=O)CSCc2cnn(-c3ccccc3)c2-n2cccc2)cc1,·,?,·,16.4µM*,·,·
COCCCNc1oc(-c2ccc(COc3ccccc3C)o2)nc1C#N,i,?,i,?,·,·
CCCCNC(=O)C1CCN(S(=O)(=O)c2cc(Br)cc3c2N(C(=O)CC)CC3)CC1,i,-3.1%,i,-23.4%,·,·
COc1ccc(C(=O)COC(=O)C2CCCN2C(=O)C23CC4CC(CC(C4)C2)C3)cc1 (configuration not stated),i,23.1µM*,i,-24.3%,15.9%,15.1%
O=C(O)/C=C/C(=O)Nc1ccc(N2CCOCC2)nc1N1CCOCC1,?,20.6µM*,i,23.1µM*,20.7%,9.6%
CC(=O)c1ccc(OCCCC(=O)Nc2cc(S(=O)(=O)N(C)C)ccc2C)cc1,?,-12.2%,23.1µM*,-21.3%,0.9%,-1.1%
Cc1cccc(NC(=O)N2CCc3c(sc4c3CCCC4)C2c2ccc(F)cc2)c1 (configuration not stated),i,?,?,16.4µM*,·,·
SMILES,KB-3-1 cytotox,TDP1 cell CPT,KB-V1 cytotox,TDP1 cell noCPT,HT1080-NT tox,HT1080 IDH1KD tx
Cc1ccc2cc(C)c(SCC#N)nc2c1,i,-4.0%,i,3.5%,8.2%,12.8%
O=c1c(N2CCN(c3ccccc3)CC2)csc2ccc(Cl)cc12,i,?,i,?,·,·
COc1ccc(-c2nc3c(C#N)c[nH]n3c2NC2CCCC2)c(OC)c1,i,11.6µM*,i,?,·,·
CCOCc1nc(N)nc(N)c1-c1cccc(Cl)c1,i,8.2µM*,i,7.31µM*,?,?
CN1/C(=C\C(=O)COC(=O)c2ccc(O)c(O)c2)C(C)(C)c2ccccc21,?,6.51µM*,?,6.51µM*,-0.1%,?
CCOc1ccc(S(=O)(=O)Nc2cccc(C(=O)N3CCN(c4ccc(OC)cc4)CC3)c2)cc1,i,-12.3%,i,-24.8%,-5.3%,-3.7%
O=S1(=O)CCOC[C@H](Cc2ccccc2)N1Cc1cccc(C(F)(F)F)c1,i,18.4µM*,?,?,-27.9%,-0.4%
COc1cccc(C(O)c2ncc(-c3ccccc3Cl)[nH]2)c1 (configuration not stated),i,?,i,-18.3%,0.0%,-4.0%
C=CCn1c(SCC(N)=O)nc2ccccc2c1=O,?,-10.8%,i,-27.4%,·,·
Cc1ccc(NC(=O)Cn2c(=O)ccc3cc(S(=O)(=O)N4CCC(C)CC4)ccc32)c(C)c1,i,?,i,23.1µM*,·,·
Cc1noc(C)c1COc1ccccc1C(=O)N1CCN(c2cccc(Cl)c2)CC1,?,?,?,?,23.1µM*,23.1µM*
CN1CCN(c2ncc3nc(-c4cccc(C#N)c4)c(=O)n(C[C@H]4CCCO4)c3n2)CC1,·,?,·,-11.3%,·,·
COc1cc(C2C(=O)N(C3CCCCCC3)CC(=O)N2Cc2ccccc2)ccc1OC(C)C (configuration not stated),·,?,·,23.1µM*,·,·
CC1(C(=O)Nc2ccc3c(c2)OCO3)CCN1C(=O)CCC1CCCC1 (configuration not stated),i,?,i,?,13.7%,-2.9%
